Where “and” joins values, the source holds several entries; their conditions need not be identical. Equal values may be shown once. Results filed as inconclusive are left out. Calls of active or inactive are those of the source. Rule for the calls, unless noted: active = hit-call score of the fitted dose curve at least 0.9, where 1 is the maximum; inactive = score below 0.9.
Assays:
[1] = target: Oxysterols receptor LXR-alpha (Homo sapiens) (UniProt Q13133); test: ATG_LXRa_TRANS: Attagene TRANS-FACTORIAL HepG2 Assay for human Liver X Receptor alpha (LXRa) (AID 2282980; active = hit-call score of the fitted dose curve at least 0.9, where 1 is the maximum); conditions: HepG2 Attagene TRANS reporter, LXRa transactivation
Method in brief: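 Chemical-induced reporter mRNA measured by RT-PCR with fluorescent labelling and capillary electrophoresis after 24 h dosing of transiently transfected HepG2 cells expressing exogenous NR-Gal4 chimeras; increases scored against DMSO baseline.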

[2] = target: Oxysterols receptor LXR-beta (Homo sapiens) (UniProt P55055); test: ATG_LXRb_TRANS: Attagene TRANS-FACTORIAL HepG2 Assay for human Liver X Receptor beta (LXRb) (AID 2282981; active = hit-call score of the fitted dose curve at least 0.9, where 1 is the maximum); conditions: HepG2 Attagene TRANS GAL4-LXRb reporter, mRNA
Method in brief: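 After 24 h of chemical treatment, transfected HepG2 cells yield total RNA; reporter cDNA is PCR-amplified, FAM-labelled, HpaI-cut and run on capillary electrophoresis. Signal reflects chimeric LXRb-Gal4 activity on GAL4-UAS reporters.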

[3] = ATG_M_06_TRANS: Attagene TRANS-FACTORIAL HepG2 Assay for M06 Transcription Factor (Internal Marker) (AID 2282983; active = hit-call score of the fitted dose curve at least 0.9, where 1 is the maximum;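 note: reporter transcript level by RT-PCR then capillary electrophoresis fluorescence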); conditions: HepG2 Attagene TRANS M06 internal marker reporter
Method in brief: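 Background-control reporter readout: after 24 h chemical exposure of transiently transfected HepG2 (GAL4-UAS reporter units), mRNA quantified by RT-PCR with fluorescent labeling and capillary electrophoresis. Gain-of-signal fitting against DMSO baseline.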

[4] = target: Transcriptional activator Myb (Homo sapiens) (UniProt P10242); test: ATG_Myb_CIS: Attagene CIS-FACTORIAL HepG2 Assay for human Myeloblastosis (Myb) Proto-Oncogene Transcription Factor (AID 2282986); conditions: HepG2 Attagene CIS-FACTORIAL Myb reporter transcription; actives raise or lower the signal
Method in brief: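 HepG2 cells were transiently transfected with cis-regulated multiple reporter transcription units reflecting endogenous Myb activity, then exposed to compound for 24 hours. Reporter mRNA was measured by RT-PCR with capillary electrophoresis; bidirectional fitting versus DMSO baseline.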

[5] = target: Nuclear respiratory factor 1 (Homo sapiens) (UniProt Q16656); test: ATG_NRF1_CIS: Attagene CIS-FACTORIAL HepG2 Assay for human Nuclear Respiratory Factor 1 (NRF1) Orphan Gene (AID 2282987); conditions: HepG2 NRF1 cis-element reporter, Attagene multiplex; actives raise or lower the signal
Method in brief: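 HepG2 cells transiently transfected with multiple reporter transcription units under cis-regulatory promoter control, so endogenous transcription-factor activity is read. After 24 h compound exposure, reporter mRNA quantified by RT-PCR, fluorescent labelling, HpaI digestion and capillary electrophoresis; bidirectional fitting versus DMSO.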

[6] = ATG_NFI_CIS: Attagene CIS-FACTORIAL HepG2 Assay for human Nuclear Factor I (NFI) (AID 2282989); conditions: HepG2 cis-regulatory reporter, NFI response element transcription; actives raise or lower the signal
Method in brief: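 Multiplexed cis-reporter system in human HepG2 cells reports native TF activity as reporter mRNA induction 24 h post-dose. Fragments labelled with 6-FAM, HpaI-digested and resolved by capillary electrophoresis; activity fitted both directions versus DMSO.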

[7] = target: Myc proto-oncogene protein (Homo sapiens) (UniProt P01106); test: ATG_Myc_CIS: Attagene CIS-FACTORIAL HepG2 Assay for human Myelocytomatosis (Myc) Proto-Oncogene Transcription Factor (AID 2282990); conditions: HepG2, Attagene cis-reporter transcription factor activity; actives raise or lower the signal
Method in brief: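 After 24 h chemical treatment of HepG2 cells carrying multiplexed cis-regulated reporter constructs, reporter transcripts quantified by RT-PCR and capillary electrophoresis of fluorescent fragments. Gain or loss fitted against DMSO baseline.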

[8] = ATG_NRF2_ARE_CIS: Attagene CIS-FACTORIAL HepG2 Assay for human Nuclear Factor Erythroid 2 Related Factor 2 (NFR2) response to Antioxidant Response Elements (ARE) (AID 2282992); conditions: HepG2 Attagene ARE/NRF2 reporter, transcription factor activity; actives raise or lower the signal;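 for AC50: reporter mRNA level measured by RT-PCR and capillary electrophoresis fluorescence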
Method in brief: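 Endogenous transcription factor activity in human liver HepG2 cells is tracked via a cis-element-driven reporter within a multiplexed set. mRNA induction is read by RT-PCR and capillary electrophoresis after 24 h, with DMSO as baseline.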

[9] = ATG_Oct_MLP_CIS: Attagene CIS-FACTORIAL HepG2 Assay for human Octamer-Binding Transcription Factor (Oct) (AID 2282993); conditions: HepG2 Attagene cis-factorial Oct reporter, mRNA; actives raise or lower the signal
Method in brief: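 After 24 h compound exposure, transfected HepG2 cells were lysed for total RNA; reporter-specific cDNA was PCR-amplified, fluorescently labelled and sized by capillary electrophoresis. Bidirectional curve fitting used DMSO as baseline.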

[10] = BSK_3C_TissueFactor: BioMAP Diversity Plus: 3C Assay for Tissue Factor Biomarker Activity (AID 2282997); conditions: BioMAP 3C HUVEC, tissue factor biomarker readout; actives raise or lower the signal
Method in brief: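 Tissue factor on primary human umbilical vein endothelium was read by ELISA 24 h after dosing, gain or loss relative to DMSO. Cytotoxicity ran alongside via SRB (0.1%, TCA-fixed, 560 nm).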

[11] = BSK_3C_uPAR: BioMAP Diversity Plus: 3C Assay for Urokinase-type plasminogen activator receptor (uPAR) Biomarker Activity (AID 2282998); conditions: BioMAP 3C HUVEC, uPAR biomarker ELISA; actives raise or lower the signal
Method in brief: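 Values derive from bidirectional curve fitting relative to DMSO, which served as baseline of activity. uPAR was measured by ELISA in human umbilical vein endothelial primary cultures 24 h after compound addition.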

[12] = BSK_3C_VCAM1: BioMAP Diversity Plus: 3C Assay for Vascular cell adhesion molecule 1 (VCAM1) Biomarker Activity (AID 2282999); conditions: BioMAP 3C HUVEC, VCAM1 ELISA, cytokine-stimulated; actives raise or lower the signal
Method in brief: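 Activity fitted in both directions relative to DMSO, with ELISA measurement of the surface marker on primary HUVEC (3C) at 24 h post-treatment; parallel SRB staining (0.1% SRB, TCA-fixed, 560 nm) flagged overt cytotoxicity.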

[13] = target: Glucocorticoid receptor (Homo sapiens) (UniProt P04150); test: ATG_GR_TRANS: Attagene TRANS-FACTORIAL HepG2 Assay for human Glucocorticoid Receptor (GR) (AID 2282978; active = hit-call score of the fitted dose curve at least 0.9, where 1 is the maximum;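 note: activators score as hits since higher reporter transcript over DMSO is fitted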); conditions: HepG2 Attagene TRANS GR reporter, mRNA transcription
Method in brief: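 HepG2 cells transiently transfected with multiplexed reporter units in which chimeric NR-GAL4 proteins drive GAL4-UAS reporters; 24 h compound exposure. Reporter mRNA measured by RT-PCR, 6-FAM labelling, HpaI digestion and capillary electrophoresis; gain-of-signal fitted versus DMSO.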

[14] = ATG_M_32_TRANS: Attagene TRANS-FACTORIAL HepG2 Assay for M32 Transcription Factor (Internal Marker) (AID 2282984; active = hit-call score of the fitted dose curve at least 0.9, where 1 is the maximum;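 note: transcript level of a background control reporter unit measured by RT-PCR and capillary electrophoresis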); conditions: HepG2 Attagene TRANS M32 internal marker reporter
Method in brief: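 Cell-based TRANS-format assay in HepG2: exogenous chimeric GAL4 reporter units transiently expressed, compounds applied 24 h. Reporter mRNA detected by RT-PCR plus capillary electrophoresis; this readout is an internal background marker.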

[15] = target: Cellular tumor antigen p53 (Homo sapiens) (UniProt P04637); test: ATG_p53_CIS: Attagene CIS-FACTORIAL HepG2 Assay for human p53 Transcription Factor (AID 2282994); conditions: HepG2 p53 cis-element reporter, Attagene mRNA; actives raise or lower the signal
Method in brief: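 Steps: transfect HepG2 with multiplexed cis reporter constructs; dose chemicals 24 h; extract RNA, reverse-transcribe, PCR-amplify reporter sequences; FAM-label, HpaI-digest, resolve fragments by CE. Activity fitted both directions relative to DMSO.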

[16] = ATG_NF_kB_CIS: Attagene CIS-FACTORIAL HepG2 Assay for human Nuclear Factor Kappa B (NF-kB) (AID 2282991); conditions: HepG2 Attagene cis-factorial NF-kB reporter mRNA; actives raise or lower the signal
Method in brief: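 HepG2 cells transiently transfected with multiplexed cis-element reporter units measuring endogenous transcription factor activity; reporter mRNA read 24 h after dosing by RT-PCR, fluorescent labelling, HpaI digestion and capillary electrophoresis. Bidirectional fit against DMSO baseline.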

[17] = target: Bile acid receptor (Homo sapiens) (UniProt Q96RI1); test: ATG_FXR_TRANS: Attagene TRANS-FACTORIAL HepG2 Assay for Farnesoid X Receptor (FXR) (AID 2282979; active = hit-call score of the fitted dose curve at least 0.9, where 1 is the maximum;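 note: hits raise reporter mRNA above DMSO so AC50 marks FXR activation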); conditions: HepG2 Attagene TRANS FXR-GAL4 reporter transcription
Method in brief: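 Reporter transcripts from transfected HepG2 cells were measured 24 h after dosing, using RT-PCR with capillary electrophoresis of 6-FAM-labelled fragments. The read-out reflects activity of exogenous FXR-Gal4 chimera on GAL4-UAS units, with induction relative to DMSO.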

[18] = target: Nuclear receptor subfamily 4 group A member 2 (Homo sapiens) (UniProt P43354); test: ATG_NURR1_TRANS: Attagene TRANS-FACTORIAL HepG2 Assay for human Nuclear Receptor Related Protein 1 (NURR1) (AID 2282985; active = hit-call score of the fitted dose curve at least 0.9, where 1 is the maximum); conditions: HepG2 Attagene TRANS reporter, mRNA readout
Method in brief: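 Measures transcriptional activation by an exogenous NR-Gal4 chimera in transfected HepG2 liver cells. After 24 h, reporter RNA is reverse-transcribed, amplified and resolved by capillary electrophoresis; DMSO defines baseline.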

[19] = target: Hepatocyte nuclear factor 4-alpha (Homo sapiens) (UniProt P41235); test: ATG_HNF4a_TRANS: Attagene TRANS-FACTORIAL HepG2 Assay for human Hepatocyte Nuclear Factor 4 alpha (HNF4a) (AID 2282982; active = hit-call score of the fitted dose curve at least 0.9, where 1 is the maximum); conditions: HepG2 HNF4a transactivation reporter, mRNA readout
Method in brief: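 Multiplexed reporter assay: transfected HepG2, 24 h exposure, total RNA → oligo(dT) RT → PCR → 6-FAM extension → HpaI digest → CE fluorescence. DMSO = negative control.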

Measured: AC50

Chain of Nuclear respiratory factor 1 (Homo sapiens) (Q16656 whole entry, looked up): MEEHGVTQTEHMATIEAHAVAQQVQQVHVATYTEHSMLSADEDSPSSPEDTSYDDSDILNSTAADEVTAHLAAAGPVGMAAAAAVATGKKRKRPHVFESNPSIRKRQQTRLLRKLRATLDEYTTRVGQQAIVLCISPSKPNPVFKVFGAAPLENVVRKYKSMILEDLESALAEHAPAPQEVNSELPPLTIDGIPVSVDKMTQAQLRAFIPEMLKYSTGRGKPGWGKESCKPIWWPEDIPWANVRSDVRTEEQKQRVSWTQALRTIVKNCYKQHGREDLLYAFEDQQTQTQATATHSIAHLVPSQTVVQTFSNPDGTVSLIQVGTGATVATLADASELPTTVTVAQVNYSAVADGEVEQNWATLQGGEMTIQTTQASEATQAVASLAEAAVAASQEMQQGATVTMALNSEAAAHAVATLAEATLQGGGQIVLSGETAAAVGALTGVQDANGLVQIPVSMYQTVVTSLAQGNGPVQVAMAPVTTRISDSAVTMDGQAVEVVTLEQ
Chain of Nuclear receptor subfamily 4 group A member 2 (Homo sapiens) (P43354 whole entry, looked up, the tested form may be a part): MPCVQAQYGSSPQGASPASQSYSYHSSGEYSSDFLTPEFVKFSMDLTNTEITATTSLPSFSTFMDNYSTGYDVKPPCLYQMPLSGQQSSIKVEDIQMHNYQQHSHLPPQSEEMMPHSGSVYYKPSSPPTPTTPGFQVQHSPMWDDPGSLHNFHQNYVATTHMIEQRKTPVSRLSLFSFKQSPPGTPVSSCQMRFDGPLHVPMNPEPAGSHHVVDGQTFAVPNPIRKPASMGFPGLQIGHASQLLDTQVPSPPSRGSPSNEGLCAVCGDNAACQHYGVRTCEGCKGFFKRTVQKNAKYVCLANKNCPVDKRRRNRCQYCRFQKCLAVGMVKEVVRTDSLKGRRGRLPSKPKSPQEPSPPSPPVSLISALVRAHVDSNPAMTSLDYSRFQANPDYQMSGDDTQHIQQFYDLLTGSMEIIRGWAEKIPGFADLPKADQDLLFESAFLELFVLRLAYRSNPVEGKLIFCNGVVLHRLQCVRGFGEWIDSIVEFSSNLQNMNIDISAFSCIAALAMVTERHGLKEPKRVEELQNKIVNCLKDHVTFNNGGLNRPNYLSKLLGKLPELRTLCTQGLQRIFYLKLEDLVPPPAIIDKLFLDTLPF
Chain of Cellular tumor antigen p53 (Homo sapiens) (P04637 whole entry, looked up, the tested form may be a part): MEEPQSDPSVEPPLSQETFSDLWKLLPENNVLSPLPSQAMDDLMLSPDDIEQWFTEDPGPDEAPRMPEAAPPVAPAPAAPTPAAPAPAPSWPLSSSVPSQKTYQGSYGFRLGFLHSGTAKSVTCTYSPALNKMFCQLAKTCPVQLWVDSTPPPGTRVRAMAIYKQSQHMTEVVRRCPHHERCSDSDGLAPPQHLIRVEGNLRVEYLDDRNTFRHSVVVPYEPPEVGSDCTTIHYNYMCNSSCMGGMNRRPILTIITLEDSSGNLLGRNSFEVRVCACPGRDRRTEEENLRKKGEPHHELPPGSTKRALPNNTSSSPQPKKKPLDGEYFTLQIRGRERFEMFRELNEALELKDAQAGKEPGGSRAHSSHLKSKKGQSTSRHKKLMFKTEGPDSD
Chain of Transcriptional activator Myb (Homo sapiens) (P10242 whole entry, looked up): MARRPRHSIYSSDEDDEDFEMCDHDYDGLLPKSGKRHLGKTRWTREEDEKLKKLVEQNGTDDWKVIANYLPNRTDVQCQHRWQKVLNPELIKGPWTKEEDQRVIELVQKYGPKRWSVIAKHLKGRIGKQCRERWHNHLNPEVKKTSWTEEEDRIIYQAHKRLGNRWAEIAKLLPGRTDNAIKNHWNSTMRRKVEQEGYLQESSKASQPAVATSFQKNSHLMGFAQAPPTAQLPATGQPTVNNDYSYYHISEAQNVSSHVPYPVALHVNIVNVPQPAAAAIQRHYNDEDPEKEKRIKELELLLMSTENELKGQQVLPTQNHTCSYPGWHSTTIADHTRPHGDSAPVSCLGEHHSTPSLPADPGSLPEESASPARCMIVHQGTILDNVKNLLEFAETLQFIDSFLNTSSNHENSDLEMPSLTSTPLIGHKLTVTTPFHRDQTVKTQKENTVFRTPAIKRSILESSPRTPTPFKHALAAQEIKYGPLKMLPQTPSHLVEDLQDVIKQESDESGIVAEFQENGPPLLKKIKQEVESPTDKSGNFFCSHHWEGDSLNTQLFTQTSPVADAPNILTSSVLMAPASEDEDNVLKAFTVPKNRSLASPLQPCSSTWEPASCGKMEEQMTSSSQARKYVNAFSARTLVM
Chain of Oxysterols receptor LXR-beta (Homo sapiens) (P55055 whole entry, looked up, the tested form may be a part): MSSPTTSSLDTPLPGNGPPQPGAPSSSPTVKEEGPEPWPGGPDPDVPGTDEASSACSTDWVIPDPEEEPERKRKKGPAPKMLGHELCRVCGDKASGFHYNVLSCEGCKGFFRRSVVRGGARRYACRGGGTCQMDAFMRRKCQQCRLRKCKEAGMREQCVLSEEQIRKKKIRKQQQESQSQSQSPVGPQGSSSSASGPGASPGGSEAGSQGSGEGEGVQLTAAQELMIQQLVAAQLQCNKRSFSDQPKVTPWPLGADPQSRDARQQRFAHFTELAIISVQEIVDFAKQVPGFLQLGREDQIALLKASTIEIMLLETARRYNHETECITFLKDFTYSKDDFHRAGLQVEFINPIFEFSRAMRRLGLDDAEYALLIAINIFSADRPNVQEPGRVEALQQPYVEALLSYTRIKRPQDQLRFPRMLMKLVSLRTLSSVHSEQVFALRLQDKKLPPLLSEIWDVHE
Chain of Oxysterols receptor LXR-alpha (Homo sapiens) (Q13133 whole entry, looked up, the tested form may be a part): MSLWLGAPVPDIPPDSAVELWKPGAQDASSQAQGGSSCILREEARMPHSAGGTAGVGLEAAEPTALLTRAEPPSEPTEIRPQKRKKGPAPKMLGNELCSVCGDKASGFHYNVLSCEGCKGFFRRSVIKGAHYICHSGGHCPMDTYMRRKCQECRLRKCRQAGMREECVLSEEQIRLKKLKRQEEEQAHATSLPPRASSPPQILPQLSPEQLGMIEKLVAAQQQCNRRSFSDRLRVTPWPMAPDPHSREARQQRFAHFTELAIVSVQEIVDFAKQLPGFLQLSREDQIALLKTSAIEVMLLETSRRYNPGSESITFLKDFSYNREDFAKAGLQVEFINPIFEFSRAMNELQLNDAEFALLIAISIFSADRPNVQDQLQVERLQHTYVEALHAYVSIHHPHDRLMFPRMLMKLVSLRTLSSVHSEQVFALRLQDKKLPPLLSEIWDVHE
Chain of Myc proto-oncogene protein (Homo sapiens) (P01106 whole entry, looked up, the tested form may be a part): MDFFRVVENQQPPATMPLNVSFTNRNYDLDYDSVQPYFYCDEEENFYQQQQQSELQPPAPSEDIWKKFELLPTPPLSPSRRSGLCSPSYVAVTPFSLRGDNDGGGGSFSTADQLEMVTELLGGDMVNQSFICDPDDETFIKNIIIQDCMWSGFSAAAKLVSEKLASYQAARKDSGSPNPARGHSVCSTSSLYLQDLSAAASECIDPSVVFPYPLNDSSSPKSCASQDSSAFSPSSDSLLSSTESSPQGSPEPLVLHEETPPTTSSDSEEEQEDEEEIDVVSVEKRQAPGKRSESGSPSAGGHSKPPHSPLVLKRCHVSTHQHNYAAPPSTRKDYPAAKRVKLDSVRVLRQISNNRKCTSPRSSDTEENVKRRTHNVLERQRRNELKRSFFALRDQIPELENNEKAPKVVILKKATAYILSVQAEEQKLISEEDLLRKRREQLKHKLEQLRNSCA
Chain of Hepatocyte nuclear factor 4-alpha (Homo sapiens) (P41235 whole entry, looked up): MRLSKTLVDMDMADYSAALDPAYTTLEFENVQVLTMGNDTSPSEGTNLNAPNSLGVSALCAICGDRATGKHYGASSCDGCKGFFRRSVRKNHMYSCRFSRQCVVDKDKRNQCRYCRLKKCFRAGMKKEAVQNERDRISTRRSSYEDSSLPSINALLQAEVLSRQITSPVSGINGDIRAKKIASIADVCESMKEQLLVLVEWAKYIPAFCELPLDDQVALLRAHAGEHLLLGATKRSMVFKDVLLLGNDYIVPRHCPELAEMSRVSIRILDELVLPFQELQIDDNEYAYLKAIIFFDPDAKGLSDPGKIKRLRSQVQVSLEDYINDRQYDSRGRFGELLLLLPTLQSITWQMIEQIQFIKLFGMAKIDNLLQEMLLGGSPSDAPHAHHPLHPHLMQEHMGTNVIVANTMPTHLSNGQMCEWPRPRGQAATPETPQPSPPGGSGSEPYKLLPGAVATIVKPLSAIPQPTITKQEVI
Chain of Glucocorticoid receptor (Homo sapiens) (P04150 whole entry, looked up, the tested form may be a part): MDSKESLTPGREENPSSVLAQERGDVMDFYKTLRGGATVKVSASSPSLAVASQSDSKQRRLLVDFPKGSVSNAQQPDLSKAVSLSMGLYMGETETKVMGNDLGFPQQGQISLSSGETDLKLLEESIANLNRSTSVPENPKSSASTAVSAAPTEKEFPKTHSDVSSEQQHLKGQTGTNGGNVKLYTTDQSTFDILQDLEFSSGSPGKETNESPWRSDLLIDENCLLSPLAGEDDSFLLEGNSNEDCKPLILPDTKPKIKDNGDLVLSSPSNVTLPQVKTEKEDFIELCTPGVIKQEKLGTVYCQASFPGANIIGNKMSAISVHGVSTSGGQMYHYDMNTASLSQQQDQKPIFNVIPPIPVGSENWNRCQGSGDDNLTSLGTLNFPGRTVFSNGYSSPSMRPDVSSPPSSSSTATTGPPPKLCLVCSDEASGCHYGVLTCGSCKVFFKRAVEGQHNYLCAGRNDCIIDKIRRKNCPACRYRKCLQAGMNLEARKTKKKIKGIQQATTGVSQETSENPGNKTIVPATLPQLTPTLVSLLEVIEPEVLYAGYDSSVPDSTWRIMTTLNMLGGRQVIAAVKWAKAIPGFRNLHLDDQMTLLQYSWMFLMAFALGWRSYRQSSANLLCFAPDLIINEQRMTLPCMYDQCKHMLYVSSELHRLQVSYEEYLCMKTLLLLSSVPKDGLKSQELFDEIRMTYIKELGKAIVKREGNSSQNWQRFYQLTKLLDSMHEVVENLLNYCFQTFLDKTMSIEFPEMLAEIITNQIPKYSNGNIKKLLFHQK

CN(C)c1nc(=O)n(C2CCCCC2)c(=O)n1C
not listed: [13] | [14] | [15] | [16] | [17] | [18] | [19]
inactive: all other assays above

Clc1ccc(C(Cl)(Cl)Cl)cc1
not listed: [1] | [8] | [16] | [17] | [18] | [19]
inactive: all other assays above

N#Cc1ccc(N(CC(N)=O)CC(F)(F)F)cc1C(F)(F)F
inactive: [1] | [4] | [5] | [6] | [7] | [15] | [10] | [11] | [12]

Cc1cccc([N+](=O)[O-])c1
not listed: [1] | [2] | [13] | [14] | [17] | [18] | [19]
inactive: all other assays above

CCCN(CCC)N=O
not listed: [1] | [8] | [9] | [13] | [17] | [18] | [19]
inactive: all other assays above

CCCCCCCCOC(=O)c1ccccc1C(=O)OCCCCCCCC
not listed: [1] | [2] | [3] | [9] | [13] | [18] | [19]
inactive: all other assays above

Cc1cc2c3c(c1)C(c1ccccc1)=N[C@@H](NC(=O)c1ccncc1)C(=O)N3CC2
inactive: [14] | [18] | [4] | [5] | [6] | [7] | [15] | [10] | [11] | [12]
active: [8] 96.6 µM

CCOCCOC(C)=O
not listed: [1] | [2] | [8] | [13] | [14] | [16] | [17] | [19]
inactive: all other assays above

CCOP(=S)(OCC)SCSC(C)(C)C
active: [1] 12 µM and 12.9 µM | [2] 20.2 µM and 27.7 µM
not listed: [8] | [9] | [13] | [16] | [17]
inactive: all other assays above

Source: PubChem BioAssay (EPA / NIEHS)
